Here are results for 40 compounds from PubChem BioAssay (NCI).

Compounds without any hit were thinned out: in the full panel of roughly 79,000, 15% have a hit. Unmarked numbers belong to inactive results. Cut-off read from the data, not from the text of the source: active = growth inhibition above about 70%; inactive = the rest.

The nature of the first test: NCI Yeast Anticancer Drug Screen. Data for the rad50 strain (AID 155).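 Note: 0% = growth of vehicle-only cultures of the same strain.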 As to conditions: S. cerevisiae rad50 strain growth inhibition; at 50.0 µM; stronger effect = higher value. The essentials:
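Genetically altered yeast (DNA repair pathway); compound treatment; growth inhibition vs vehicle ctrl.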
`COc1ccc(/C=C(/NC(=O)c2ccccc2)C(=O)O)c(OC)c1C`: the growth inhibition was 2.4%.
Same read-out and setting: the figure for `Cc1ccc2c(c1)C(OC(=O)Nc1ccccc1)CCC2` (stereo not given) is 18.1%; for `CC(C)(C)C(=O)N1C(C(=O)O)Cc2ccccc2[C@@H]1Cc1ccccc1` (stereo not given in full) it is -6.9%; for `O=[N+]([O-])c1cccnc1Sc1nc2ccccc2[nH]1` it is 20.2%.
Consider `CCOCC1c2ccccc2CCN1Cc1c[nH]c2ccccc12` (stereo not given), for which the growth inhibition was 9.65%.
The same measure, in the same setting: the figure for `C1C2CC3CC1CC(c1nn4c(C56CC7CC(CC(C7)C5)C6)nnc4s1)(C2)C3` is -20.4%.
For the compound `CCC1C[N+]2(C)CCc3cc(OC)c(OC)cc3C2CC1=O` (stereo not given), the growth inhibition is -10.2%.
Consider `CCCCN=C(OC1C=CCCC1)SC` (stereo not given), for which the growth inhibition is -12.8%.
On the same count and under the same terms, in the case of `COc1cc2oc(=O)ccc2cc1[C@@H]1OC(=O)[C@@]2(C)O[C@@H]12` it was -0.75%.
The same measure, in the same setting: the figure for `CCCCCCCCCCCCCCCCCCN=C(N)N` is -1.55%.
Still for that read-out and setting: in the case of `CCCCCCCI` it was -8.9%; in that of `CCCC(C)C(=O)OC(C)CC(C)C` (stereo not given), 31%; in that of `O=C(NCN1CCOCC1)Nc1ccc(Cl)cc1`, -13.4%.
Turning to `O=C(CN1CCCC1)Nc1ccc2sc3ccccc3c(=O)c2n1`, the growth inhibition is 17.2%.
Regarding `S=c1[nH]ncc(SCc2ccccc2)c1SCc1ccccc1`, the growth inhibition was 2.95%.
On the same count and under the same terms, in the case of `O=C(O)C1CSC(c2cccs2)N1` (stereo not given) it was -19.2%.
On the same count and under the same terms, the figure for `Nc1nc2c(c(=O)[nH]1)CN(CCCN1CCOCC1)CN2` is -36.2%.
Same read-out and setting: in the case of `C/C=C/C1N(C)CCCN1C` it was -2%; in that of `CN(C)CCNC(=O)c1cccc2nc3c(C(=O)NCCN(C)C)cccc3nc12`, -11.7%; in that of `O=C(c1nc2ccc(Cl)cc2[nH]c1=O)C(O)c1ccc2c(c1)OCO2` (stereo not given), -10.9%.
Regarding `N=C(N)Sc1cc(O)c2ccccc2c1O`, the growth inhibition is -33%.
Turning to `O=C(CCc1ccccc1)NC(=S)Nc1cccc([N+](=O)[O-])c1`, the growth inhibition is -1.75%.
Same read-out and setting: in the case of `Cc1ccc(NC(=O)Nc2cccc(Cl)c2C)cc1C` it was 3.75%; in that of `CCOC(=O)/C(Cc1cnc2ccccc2n1)=N\O`, -1%; in that of `CN(C)C(=O)C1CCC(=O)N1` (stereo not given), 3.1%.
Same read-out and setting: in the case of `CN1C(NC(=O)C(C)(C)O)C(C)(C)C(C)(C)C1NC(=O)C(C)(C)O` (stereo not given) it was 27.9%.
On the same count and under the same terms, the figure for `O=C(CCc1cc(O)cc(O)c1)NCCc1cc(OCc2ccccc2)cc(OCc2ccccc2)c1` is 28.7%.
Consider `Cc1ccc(S(=O)(=O)N2CCCCC2)cc1`, for which the growth inhibition was -11.8%.
Turning to `CC(CCCSC(=N)N)SC(=N)N` (stereo not given), the growth inhibition is 4.9%.
Still for that read-out and setting: the figure for `O=Cc1ccc(O)cn1` is -0.65%.
Take `CCN(CC)CCOC(=O)c1ccc(N=Nc2ccc(O)cc2)cc1`: the growth inhibition was 7.25%.
Same read-out and setting: the figure for `CC(C)OC/N=C(/N)NC#N` is -17.1%.
Same read-out and setting: the figure for `CC1(C)COC(c2ccc(Cl)cc2)OC1` is 16.6%; for `NC(=O)C(CCN1CCCCC1)c1ccccc1` (stereo not given) it is 27.2%; for `c1ccc(N2CCN(c3ccccn3)CC2)nc1` it is -2.65%.
On the same count and under the same terms, the figure for `N#Cc1cc2ccccc2n(Cc2ccccc2)c1=O` is -8.85%.
As for `CNCC(O)(C(=O)O)C(=O)O`, the growth inhibition was -12.6%.
The same measure, in the same setting: in the case of `CC(I)CNC1=NCC(=O)N1` (stereo not given) it was -8.6%; in that of `Nc1ccc(C(C(=O)O)c2ccccc2)cc1Cl` (stereo not given), 22.6%; in that of `COc1ccccc1C1C2=C(COC2=O)Oc2cc3c(cc21)OCO3` (stereo not given), -20.8%.

A short description of the next test: NCI Yeast Anticancer Drug Screen. Data for the mec2-1 strain (AID 157). As to conditions: S. cerevisiae mec2-1 strain, at 50.0 µM, stronger effect = higher value. The essentials: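 Mutant yeast (mec2-1) grown with compound; growth inhibition relative to vehicle control reported.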
In the case of `COc1ccc(/C=C(/NC(=O)c2ccccc2)C(=O)O)c(OC)c1C`, the growth inhibition is 0.45%.
On the same count and under the same terms, in the case of `Cc1ccc2c(c1)C(OC(=O)Nc1ccccc1)CCC2` (stereo not given) it was 2%; in that of `CC(C)(C)C(=O)N1C(C(=O)O)Cc2ccccc2[C@@H]1Cc1ccccc1` (stereo not given in full), -7.25%.
The same measure, in the same setting: the figure for `O=[N+]([O-])c1cccnc1Sc1nc2ccccc2[nH]1` is 17.9%; for `CCOCC1c2ccccc2CCN1Cc1c[nH]c2ccccc12` (stereo not given) it is -21.2%; for `C1C2CC3CC1CC(c1nn4c(C56CC7CC(CC(C7)C5)C6)nnc4s1)(C2)C3` it is -12.8%.
Still for that read-out and setting: in the case of `CCC1C[N+]2(C)CCc3cc(OC)c(OC)cc3C2CC1=O` (stereo not given) it was 1.25%; in that of `CCCCN=C(OC1C=CCCC1)SC` (stereo not given), -25.6%; in that of `COc1cc2oc(=O)ccc2cc1[C@@H]1OC(=O)[C@@]2(C)O[C@@H]12`, -6.3%.
As for `CCCCCCCCCCCCCCCCCCN=C(N)N`, the growth inhibition is -10.8%.
Still for that read-out and setting: in the case of `CCCCCCCI` it was 20.9%; in that of `CCCC(C)C(=O)OC(C)CC(C)C` (stereo not given), 15.9%; in that of `O=C(NCN1CCOCC1)Nc1ccc(Cl)cc1`, 8.5%.
The same measure, in the same setting: the figure for `O=C(CN1CCCC1)Nc1ccc2sc3ccccc3c(=O)c2n1` is -29.7%; for `S=c1[nH]ncc(SCc2ccccc2)c1SCc1ccccc1` it is 2.85%.
Same read-out and setting: the figure for `O=C(O)C1CSC(c2cccs2)N1` (stereo not given) is -46.5%; for `Nc1nc2c(c(=O)[nH]1)CN(CCCN1CCOCC1)CN2` it is -26.1%.
In the case of `C/C=C/C1N(C)CCCN1C`, the growth inhibition was -7.55%.
Turning to `CN(C)CCNC(=O)c1cccc2nc3c(C(=O)NCCN(C)C)cccc3nc12`, the growth inhibition was -20.4%.
On the same count and under the same terms, the figure for `O=C(c1nc2ccc(Cl)cc2[nH]c1=O)C(O)c1ccc2c(c1)OCO2` (stereo not given) is -10.2%; for `N=C(N)Sc1cc(O)c2ccccc2c1O` it is -6.45%; for `O=C(CCc1ccccc1)NC(=S)Nc1cccc([N+](=O)[O-])c1` it is 25.9%.
The same measure, in the same setting: in the case of `Cc1ccc(NC(=O)Nc2cccc(Cl)c2C)cc1C` it was 11.5%; in that of `CCOC(=O)/C(Cc1cnc2ccccc2n1)=N\O`, -4.4%.
Same read-out and setting: in the case of `CN(C)C(=O)C1CCC(=O)N1` (stereo not given) it was 10.6%; in that of `CN1C(NC(=O)C(C)(C)O)C(C)(C)C(C)(C)C1NC(=O)C(C)(C)O` (stereo not given), 2%.
For the compound `O=C(CCc1cc(O)cc(O)c1)NCCc1cc(OCc2ccccc2)cc(OCc2ccccc2)c1`, the growth inhibition is 24.7%.
On the same count and under the same terms, in the case of `Cc1ccc(S(=O)(=O)N2CCCCC2)cc1` it was -3.35%; in that of `CC(CCCSC(=N)N)SC(=N)N` (stereo not given), -3.5%.
Still for that read-out and setting: in the case of `O=Cc1ccc(O)cn1` it was 6.25%; in that of `CCN(CC)CCOC(=O)c1ccc(N=Nc2ccc(O)cc2)cc1`, -0.8%; in that of `CC(C)OC/N=C(/N)NC#N`, 13.1%.
Still for that read-out and setting: the figure for `CC1(C)COC(c2ccc(Cl)cc2)OC1` is 14.6%.
For `NC(=O)C(CCN1CCCCC1)c1ccccc1` (stereo not given), the growth inhibition was -7.35%.
In the case of `c1ccc(N2CCN(c3ccccn3)CC2)nc1`, the growth inhibition is -13.6%.
For `N#Cc1cc2ccccc2n(Cc2ccccc2)c1=O`, the growth inhibition is -9.9%.
Still for that read-out and setting: the figure for `CNCC(O)(C(=O)O)C(=O)O` is -45.9%; for `CC(I)CNC1=NCC(=O)N1` (stereo not given) it is 5.9%.
The same measure, in the same setting: the figure for `Nc1ccc(C(C(=O)O)c2ccccc2)cc1Cl` (stereo not given) is -9%.
On the same count and under the same terms, the figure for `COc1ccccc1C1C2=C(COC2=O)Oc2cc3c(cc21)OCO3` (stereo not given) is -8.25%.
